According to the supplement of paper PMC10849652:
Targets with a hit are over-represented here; the source holds about 7,900 in all. About 0.6% of all pairs of compound and target were hits.

Assays:
Test in all cases: log2 fold change, soluble protein after heating vs DMSO (PISA); higher = thermal stabilisation; K562 cells, 10 uM, 30 min; active = over 0.2 and 3.5 SD of the protein, either way, in both replicates (recomputed)
[1] = compound: NC(=O)Nc1cc(-c2cccc(F)c2)sc1C(=O)N[C@H]1CCCNC1
Summary of the method: (§1)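 Quantification of soluble protein used TMTpro 16plex LC-MS/MS, with channel sums equalised. Samples were the supernatant after 21,000xg for 90 min of pooled aliquots from K562 cells (2×10^6 cells/mL) treated with 10 μM compound for 30 min, heated for 3 min over 48°C-58°C, and extracted in PBS with 0.5% NP-40 at 4°C. Values, from duplicates, describe thermal stability against control samples on a log2 fold-change scale.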

[2] = compound: NC(=O)c1cnc(N[C@@H]2CCCC[C@@H]2N)nc1Nc1cccc(-n2nccn2)c1
Summary of the method: as §1

[3] = compound: NC1(c2ccc(-c3nc4ccn5c(=O)[nH]nc5c4cc3-c3ccccc3)cc2)CCC1
Summary of the method: as §1

[4] = compound: NCC(=O)Nc1ccc(-n2nc(C(F)(F)F)cc2-c2ccc3c(ccc4ccccc43)c2)cc1
Summary of the method: as §1

[5] = compound: Nc1ccccc1NC(=O)c1ccc(CNC(=O)OCc2cccnc2)cc1 [entinostat]
Summary of the method: as §1

[6] = compound: O=C(CCCCCCC(=O)Nc1ccccc1)NO [vorinostat]
Summary of the method: as §1

[7] = compound: O=C(CCCCCCNC(=O)c1cnc(N(c2ccccc2)c2ccccc2Cl)nc1)NO [citarinostat]
Summary of the method: as §1

[8] = compound: O=C(O)c1ccc2c(c1)nc(Nc1cccc(Cl)c1)c1ccncc12 [silmitasertib]
Summary of the method: as §1

[9] = compound: O=C1NC(=O)C(c2cnc3ccccn23)=C1c1cn2c3c(cc(F)cc13)CN(C(=O)N1CCCCC1)CC2
Summary of the method: as §1

[10] = compound: c1cc(OCCN2CCCCC2)cc(-c2n[nH]c3ccc(-c4nnc[nH]4)cc23)c1
Summary of the method: as §1

[11] = compound: c1cn2cc(-c3ccc4cn[nH]c4c3)nc(Nc3ccc(N4CCOCC4)cc3)c2n1 [entospletinib]
Summary of the method: as §1

Measured: log2 fold change

STAM2 (UniProt O75886)
inactive: [1] -0.111 | [2] -0.136 | [3] -0.133 | [4] -0.101 | [5] 0.012 | [6] 0.04 | [7] 0.026 | [8] 0.049 | [9] -0.041 | [10] 0.064 | [11] 0.052

STK4 (UniProt Q13043)
Chain of UniProt Q13043 (Q13043 whole entry, looked up): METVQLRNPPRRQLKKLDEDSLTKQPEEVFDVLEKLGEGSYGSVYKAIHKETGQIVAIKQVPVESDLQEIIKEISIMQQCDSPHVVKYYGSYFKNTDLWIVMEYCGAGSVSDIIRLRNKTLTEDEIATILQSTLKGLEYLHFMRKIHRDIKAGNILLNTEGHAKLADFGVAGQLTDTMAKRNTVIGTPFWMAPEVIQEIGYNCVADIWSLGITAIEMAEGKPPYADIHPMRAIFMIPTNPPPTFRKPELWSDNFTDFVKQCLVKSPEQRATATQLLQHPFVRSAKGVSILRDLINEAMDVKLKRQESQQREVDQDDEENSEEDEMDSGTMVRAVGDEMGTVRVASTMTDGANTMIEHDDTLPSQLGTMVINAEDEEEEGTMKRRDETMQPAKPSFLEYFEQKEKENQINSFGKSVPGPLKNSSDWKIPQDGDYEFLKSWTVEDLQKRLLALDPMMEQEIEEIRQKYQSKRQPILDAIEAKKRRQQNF
inactive: [2] -0.031 | [3] -0.1 | [4] 0.006 | [5] -0.041 | [6] 0.011 | [7] 0.064 | [8] -0.015 | [9] -0.031 | [10] -0.122 | [11] -0.024
active: [1] 0.248

SMIM20 isoform 2 (UniProt Q8N5G0)
Chain of UniProt Q8N5G0 (Q8N5G0 whole entry, looked up): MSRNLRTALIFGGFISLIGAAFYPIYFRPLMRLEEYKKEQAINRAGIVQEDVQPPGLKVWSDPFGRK
inactive: [1] -0.056 | [2] -0.032 | [3] 0 | [4] 0.002 | [5] 0.031 | [6] 0.057 | [7] -0.004 | [8] -0.01 | [9] -0.154 | [10] -0.049 | [11] 0.008

SLC25A39 (UniProt Q9BZJ4)
Chain of UniProt Q9BZJ4 (Q9BZJ4 whole entry, looked up): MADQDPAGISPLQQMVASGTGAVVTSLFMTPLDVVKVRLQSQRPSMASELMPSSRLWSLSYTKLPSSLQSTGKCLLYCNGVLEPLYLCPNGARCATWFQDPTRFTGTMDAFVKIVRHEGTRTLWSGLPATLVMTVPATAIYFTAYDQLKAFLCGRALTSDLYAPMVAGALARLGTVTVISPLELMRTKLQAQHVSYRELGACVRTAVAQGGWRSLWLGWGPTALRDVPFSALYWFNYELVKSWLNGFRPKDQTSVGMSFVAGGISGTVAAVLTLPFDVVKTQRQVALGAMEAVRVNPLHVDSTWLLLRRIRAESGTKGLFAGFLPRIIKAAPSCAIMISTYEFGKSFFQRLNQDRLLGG
inactive: [1] 0.059 | [2] -0.183 | [3] -0.345 | [4] -0.105 | [5] 0.061 | [6] -0.05 | [7] -0.015 | [8] 0.023 | [9] 0.073 | [10] 0.223 | [11] -0.045

SLC6A6 (UniProt P31641)
Chain of UniProt P31641 (P31641 whole entry, looked up): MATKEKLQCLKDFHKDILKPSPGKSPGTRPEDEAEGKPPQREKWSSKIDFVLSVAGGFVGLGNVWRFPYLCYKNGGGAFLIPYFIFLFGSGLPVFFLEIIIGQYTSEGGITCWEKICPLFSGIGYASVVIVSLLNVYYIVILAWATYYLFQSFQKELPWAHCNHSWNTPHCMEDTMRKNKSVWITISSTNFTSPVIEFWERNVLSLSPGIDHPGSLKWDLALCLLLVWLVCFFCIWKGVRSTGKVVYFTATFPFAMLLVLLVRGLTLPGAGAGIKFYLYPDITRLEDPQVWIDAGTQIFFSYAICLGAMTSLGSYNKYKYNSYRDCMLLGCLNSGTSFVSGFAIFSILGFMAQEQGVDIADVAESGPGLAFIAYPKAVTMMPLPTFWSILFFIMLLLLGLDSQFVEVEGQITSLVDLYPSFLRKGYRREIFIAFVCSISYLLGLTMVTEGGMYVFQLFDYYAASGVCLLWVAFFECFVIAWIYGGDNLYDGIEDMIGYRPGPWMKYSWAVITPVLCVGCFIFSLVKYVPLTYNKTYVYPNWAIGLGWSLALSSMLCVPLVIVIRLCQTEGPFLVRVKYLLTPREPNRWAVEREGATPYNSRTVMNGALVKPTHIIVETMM
active: [10] 0.269
inactive: [1] -0.099 | [2] 0.03 | [3] 0.024 | [4] -0.19 | [5] -0.031 | [6] -0.059 | [7] 0.065 | [8] 0.039 | [9] 0.086 | [11] -0.067

TAX1BP1 (UniProt Q86VP1)
Chain of UniProt Q86VP1 (Q86VP1 whole entry, looked up): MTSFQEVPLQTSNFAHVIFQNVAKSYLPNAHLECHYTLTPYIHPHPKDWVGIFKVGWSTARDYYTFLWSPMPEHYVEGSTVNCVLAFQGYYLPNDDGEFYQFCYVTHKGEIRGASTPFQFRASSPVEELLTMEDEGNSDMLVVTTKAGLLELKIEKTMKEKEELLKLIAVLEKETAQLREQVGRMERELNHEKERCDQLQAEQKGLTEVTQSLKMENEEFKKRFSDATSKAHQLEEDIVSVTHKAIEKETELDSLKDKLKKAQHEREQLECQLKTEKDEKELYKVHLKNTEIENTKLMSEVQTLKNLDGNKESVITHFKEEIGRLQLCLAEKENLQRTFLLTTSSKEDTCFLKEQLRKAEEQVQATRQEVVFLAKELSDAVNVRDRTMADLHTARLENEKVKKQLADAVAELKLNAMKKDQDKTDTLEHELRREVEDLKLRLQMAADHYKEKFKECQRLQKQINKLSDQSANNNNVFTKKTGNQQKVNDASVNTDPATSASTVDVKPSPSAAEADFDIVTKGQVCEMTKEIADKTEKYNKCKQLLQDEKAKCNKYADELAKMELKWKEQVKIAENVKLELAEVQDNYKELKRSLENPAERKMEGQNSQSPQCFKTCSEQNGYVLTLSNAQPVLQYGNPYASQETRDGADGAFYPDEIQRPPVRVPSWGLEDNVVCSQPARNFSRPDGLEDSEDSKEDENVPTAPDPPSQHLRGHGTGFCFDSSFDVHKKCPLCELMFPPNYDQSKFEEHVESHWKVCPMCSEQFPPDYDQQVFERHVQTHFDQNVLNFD
inactive: [1] 0.028 | [2] -0.062 | [3] -0.202 | [4] -0.102 | [5] -0.013 | [6] -0.183 | [7] 0.061 | [8] 0.042 | [9] -0.011 | [10] -0.081 | [11] 0.029

SNX3 (UniProt O60493)
Chain of UniProt O60493 (O60493 whole entry, looked up): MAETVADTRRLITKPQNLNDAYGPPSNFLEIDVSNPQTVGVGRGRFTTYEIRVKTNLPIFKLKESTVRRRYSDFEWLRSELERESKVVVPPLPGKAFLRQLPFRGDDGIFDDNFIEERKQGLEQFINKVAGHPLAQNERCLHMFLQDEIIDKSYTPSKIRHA
inactive: [1] -0.014 | [2] -0.241 | [3] -0.19 | [4] -0.001 | [5] 0.025 | [6] 0.105 | [7] 0.048 | [8] 0.132 | [9] -0.037 | [10] -0.116 | [11] 0.084

STXBP2 isoform 3 (UniProt Q15833)
Chain of UniProt Q15833 (Q15833 whole entry, looked up): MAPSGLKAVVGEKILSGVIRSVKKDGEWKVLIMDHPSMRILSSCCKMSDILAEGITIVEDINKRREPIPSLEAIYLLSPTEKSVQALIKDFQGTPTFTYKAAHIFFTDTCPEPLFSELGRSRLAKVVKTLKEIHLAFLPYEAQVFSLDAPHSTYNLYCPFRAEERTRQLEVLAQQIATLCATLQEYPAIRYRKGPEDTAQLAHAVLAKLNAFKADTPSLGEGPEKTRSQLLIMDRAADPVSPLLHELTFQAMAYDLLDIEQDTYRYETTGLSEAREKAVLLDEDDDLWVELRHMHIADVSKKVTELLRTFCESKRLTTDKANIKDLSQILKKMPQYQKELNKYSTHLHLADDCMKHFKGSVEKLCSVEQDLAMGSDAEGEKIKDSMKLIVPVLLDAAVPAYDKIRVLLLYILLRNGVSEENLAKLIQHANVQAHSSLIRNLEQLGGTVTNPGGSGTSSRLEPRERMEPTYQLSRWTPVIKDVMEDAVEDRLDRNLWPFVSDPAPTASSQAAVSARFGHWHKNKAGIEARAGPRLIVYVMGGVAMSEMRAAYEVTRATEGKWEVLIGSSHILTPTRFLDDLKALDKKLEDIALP
inactive: [1] -0.084 | [2] -0.066 | [3] -0.12 | [4] -0.051 | [5] 0.035 | [6] 0.105 | [7] 0.046 | [8] 0.112 | [9] 0.141 | [10] 0.036 | [11] 0.099

SUGP1 (UniProt Q8IWZ8)
Chain of UniProt Q8IWZ8 (Q8IWZ8 whole entry, looked up): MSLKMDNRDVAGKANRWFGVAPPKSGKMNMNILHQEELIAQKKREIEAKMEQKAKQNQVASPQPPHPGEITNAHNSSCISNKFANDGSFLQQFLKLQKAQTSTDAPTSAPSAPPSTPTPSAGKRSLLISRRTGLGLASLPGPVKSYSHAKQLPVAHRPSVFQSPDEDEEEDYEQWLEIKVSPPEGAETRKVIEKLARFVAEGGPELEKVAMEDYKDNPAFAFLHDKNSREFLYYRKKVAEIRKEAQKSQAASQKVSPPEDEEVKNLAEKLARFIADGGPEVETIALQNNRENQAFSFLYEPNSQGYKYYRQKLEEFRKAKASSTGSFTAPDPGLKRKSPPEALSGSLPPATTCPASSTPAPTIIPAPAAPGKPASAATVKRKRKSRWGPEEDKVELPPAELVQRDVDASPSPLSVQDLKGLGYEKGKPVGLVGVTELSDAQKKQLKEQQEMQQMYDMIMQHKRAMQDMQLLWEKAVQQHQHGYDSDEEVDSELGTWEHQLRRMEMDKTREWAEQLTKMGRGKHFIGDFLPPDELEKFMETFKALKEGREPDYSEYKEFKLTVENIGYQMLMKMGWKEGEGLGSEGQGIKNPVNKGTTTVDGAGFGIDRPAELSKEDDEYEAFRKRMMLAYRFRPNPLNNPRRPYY
inactive: [1] 0 | [2] -0.05 | [3] -0.073 | [4] -0.071 | [5] 0.054 | [6] 0.077 | [7] 0.074 | [8] 0.101 | [9] -0.065 | [10] 0.045 | [11] -0.04

TM9SF2 (UniProt Q99805)
Chain of UniProt Q99805 (Q99805 whole entry, looked up): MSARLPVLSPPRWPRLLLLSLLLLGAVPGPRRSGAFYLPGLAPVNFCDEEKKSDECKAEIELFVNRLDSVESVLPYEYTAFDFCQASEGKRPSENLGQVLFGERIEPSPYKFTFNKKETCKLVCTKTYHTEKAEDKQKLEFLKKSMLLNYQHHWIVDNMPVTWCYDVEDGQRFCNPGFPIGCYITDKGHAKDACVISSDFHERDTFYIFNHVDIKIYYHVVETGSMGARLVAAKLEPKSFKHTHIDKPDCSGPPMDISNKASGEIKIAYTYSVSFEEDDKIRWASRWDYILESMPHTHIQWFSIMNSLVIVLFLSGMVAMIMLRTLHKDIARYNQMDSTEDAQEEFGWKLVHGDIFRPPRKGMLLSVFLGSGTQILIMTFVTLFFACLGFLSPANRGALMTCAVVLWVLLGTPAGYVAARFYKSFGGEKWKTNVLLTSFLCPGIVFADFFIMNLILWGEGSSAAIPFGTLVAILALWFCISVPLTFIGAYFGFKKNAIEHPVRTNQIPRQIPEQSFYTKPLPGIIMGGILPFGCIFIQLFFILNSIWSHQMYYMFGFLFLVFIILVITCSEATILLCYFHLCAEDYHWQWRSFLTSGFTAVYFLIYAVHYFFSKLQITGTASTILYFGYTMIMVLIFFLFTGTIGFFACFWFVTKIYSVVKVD
inactive: [1] 0.026 | [2] 0.006 | [3] -0.138 | [4] -0.022 | [5] -0.006 | [6] 0.006 | [7] -0.003 | [8] 0.002 | [9] -0.057 | [10] -0.062 | [11] 0.023
